High-throughput results deposited in PubChem by Johns Hopkins Ion Channel Center.
KCNQ2 enhance = KCNQ2 (rat) channel potentiation; CHO-K1 KCNQ2, FluxOR thallium flux fluorescence; hits give high values; B-score at 10 µM; hit rate 0.54% among 310,000; AID 2239;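 active = fluorescence ratio B-score at least 3 SD of library B-scores, with initial fluorescence B-score within 3 of them, cut at about 5.3 in these data; same plate scores as AID 2156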;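 also: B-score of peak minus minimum over baseline fluorescence ratio after K+ and Tl+ stimulus; positive B-score means potentiation of KCNQ2 with more thallium influx and brighter signal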
Target sequence (O88943 whole entry, looked up): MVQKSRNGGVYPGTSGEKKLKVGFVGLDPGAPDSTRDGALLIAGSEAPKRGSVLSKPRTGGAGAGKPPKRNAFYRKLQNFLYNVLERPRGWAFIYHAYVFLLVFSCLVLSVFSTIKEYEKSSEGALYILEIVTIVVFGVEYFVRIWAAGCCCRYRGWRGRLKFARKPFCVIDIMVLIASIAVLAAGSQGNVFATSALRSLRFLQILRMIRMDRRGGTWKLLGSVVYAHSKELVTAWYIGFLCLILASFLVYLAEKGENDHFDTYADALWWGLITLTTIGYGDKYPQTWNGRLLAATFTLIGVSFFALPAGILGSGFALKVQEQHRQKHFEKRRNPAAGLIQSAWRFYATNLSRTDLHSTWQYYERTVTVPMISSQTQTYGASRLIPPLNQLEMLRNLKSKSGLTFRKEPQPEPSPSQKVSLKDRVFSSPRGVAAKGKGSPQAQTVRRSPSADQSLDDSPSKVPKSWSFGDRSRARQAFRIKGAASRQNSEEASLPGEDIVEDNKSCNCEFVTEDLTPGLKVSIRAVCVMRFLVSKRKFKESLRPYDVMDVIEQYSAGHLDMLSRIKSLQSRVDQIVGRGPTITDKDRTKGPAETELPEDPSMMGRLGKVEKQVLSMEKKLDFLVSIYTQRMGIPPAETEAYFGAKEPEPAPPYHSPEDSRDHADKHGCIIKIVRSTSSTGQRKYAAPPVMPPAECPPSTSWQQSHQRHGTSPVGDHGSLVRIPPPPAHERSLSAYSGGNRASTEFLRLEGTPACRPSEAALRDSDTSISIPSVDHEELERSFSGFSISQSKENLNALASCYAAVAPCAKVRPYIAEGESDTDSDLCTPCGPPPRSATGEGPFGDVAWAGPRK
KCNQ2 inh = inhibitors of rat KCNQ2 potassium channel | B-score at 10 µM | AID 2156 | hit rate 1.1% among 310,000 | CHO-K1 KCNQ2, FluxOR thallium flux, 20 min; hits give low values;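 active = fluorescence ratio B-score at most minus 3 library SDs, with starting brightness B-score within 2 library SDs, cut at about -5.5 in these data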
Active calls of the source: *; i = inactive; nt = not tested or not shown. In the library only some 1.6% were active in any assay of this set; here they are far more common.

SMILES | KCNQ2 enhance | KCNQ2 inh
N/C(CC1CC1(Cl)Cl)=N\OC(=O)c1ccccc1 (stereo not given) | -8.59 | -8.59*
O=C(NC1CCN(Cc2ccccc2)CC1)c1cccc(OC(F)F)c1 | 0.15 | i
Cc1cccn2c(/C=N/OCc3ccc(F)cc3)c(-c3ccc(Cl)cc3)nc12 | -6.57 | -6.57*
O=C(NCC1(c2ccccc2)CCCC1)C1(c2ccccc2)CCCC1 | -7.04 | -7.04*
OCC1(CCc2ccccc2)CCCN(CCCC(F)(F)F)C1 (stereo not given) | nt | i
CCOC(=O)N1CCC(NS(=O)(=O)c2cc(C(=O)OC)n(C)c2)CC1 | 0.5 | i
CC(=O)c1ccc(NC(=O)COC(=O)c2ccccc2Nc2ccccc2)cc1 | nt | i
COc1ccc(S(=O)(=O)NC2CCCCCC2)cc1C(N)=O | 1.2 | i
COc1ccccc1N(CC(=O)NCCSCc1ccc(Cl)cc1)S(C)(=O)=O | 0.05 | i
COC(=O)c1cn(NC(=O)c2cccc(F)c2)c(=O)c2ccccc12 | nt | i
COc1ccccc1N=C1NC(=O)/C(=C/c2ccc(N(C)C)cc2)S1 | nt | i
CC(=O)Nc1ccc(C(=O)CN2CCN(c3ccccc3)CC2)cc1 | 0.55 | i
COC(=O)C1C(O)=C(C=Nc2ccc3ccccc3c2)C(=O)CC1(C)C (stereo not given) | nt | i
Cc1ccc(C)c(-c2cc(C(=O)Nc3cccnc3)c3ccccc3n2)c1 | -6.33 | -6.33*
O=C1CSC(c2cccs2)N1c1ccccc1 (stereo not given) | 0.72 | i
CN(C)C(=O)c1ccc(NC(=O)CN2C(=O)NC3(CCCc4ccccc43)C2=O)cc1 (stereo not given) | nt | i
Cc1ccccc1NC(=O)c1ccc(Cn2cc([N+](=O)[O-])cn2)o1 | 0.72 | i
O=C(CSc1nnnn1-c1ccc(Cl)c(C(=O)O)c1)NC(c1ccccc1)c1ccccc1 | nt | i
N=C1c2ccccc2CN1NC(=O)CC12CC3CC(CC(C3)C1)C2 | 17.6* | i
Cc1oc(-c2ccccc2F)nc1CN1CCC(C(=O)NC2CCCCCCC2)CC1 | nt | i
CCOC(=O)C1CCCN(CCc2ccccc2)C1 (stereo not given) | 1.38 | i
COc1ccc(NC(=O)CN(C)C(=O)c2cccc(S(=O)(=O)Nc3ccc(OC)cc3)c2)cc1 | nt | i
CC(C)(C)c1ccccc1N=Cc1ccc2ccccc2n1 | -6.41 | -6.41*
COc1cccc(NC(=O)c2cccs2)c1 | 1.89 | i
CCCCC(CC)CNC(=O)CN1C(=O)NC2(CCc3ccccc32)C1=O (stereo not given) | nt | i
SMILES | KCNQ2 enhance | KCNQ2 inh
COc1ccc(C(C)=O)cc1CSc1nnnn1-c1ccc(O)cc1 | nt | i
CN(CC(=O)Nc1ccc(Cl)c(C(F)(F)F)c1)C(=O)C1CSC2(C)CCC(=O)N12 (stereo not given) | 0.16 | i
CC(C)c1ccc(C2CC(=O)c3cnc(N4CCc5ccccc5C4)nc3C2)cc1 (stereo not given) | nt | i
COc1ccc(CN(CC2CCC(C(=O)O)CC2)C(=S)Nc2ccc(C)c(Cl)c2)cc1 (stereo not given) | nt | i
CCc1noc(C)c1C(=O)N1CCN(S(=O)(=O)c2cccs2)CC1 | nt | i
CCC(CC)C1C(C#N)=C(N)Oc2cc(C)oc(=O)c21 (stereo not given) | 0.34 | i
O=C(Nc1cc2cccc([N+](=O)[O-])c2oc1=O)c1cccs1 | 2.13 | i
COc1cccc(CCNC(=O)CCCC(=O)c2ccccc2)c1 | nt | i
CC12CCC(=O)N1C(C(=O)Nc1cc(C(F)(F)F)ccc1N1CCCCC1)CS2 (stereo not given) | -6.05 | -6.05*
COc1ccc(CNc2ncc(-c3ccc(F)cc3)n2C)c2ccccc12 | -6.23 | -6.23*
O=C(c1ccccc1C(F)(F)F)N1CCN(S(=O)(=O)c2ccccc2)CC1 | nt | i
CCCN(CC1CC1)c1nc(N)c(C#N)c(CC#N)c1C#N | nt | i
O=C(CSc1nncc(=O)[nH]1)Nc1cccc([N+](=O)[O-])c1 | 0.07 | i
O=C(NCc1cccs1)c1cc(-c2ccccc2)nc2ccccc12 | 0.3 | i
CCOC(=O)c1ccc(NC(=S)NNC(=O)c2cc(-c3cccnc3)nc3ccccc23)cc1 | nt | i
Cc1cc(C)cc(OCC(=O)N(Cc2ccccc2)C2CCS(=O)(=O)C2)c1 (stereo not given) | nt | i
O=C(NCC(c1cccs1)N1CCOCC1)c1ccccc1NS(=O)(=O)c1ccc(Cl)c([N+](=O)[O-])c1 (stereo not given) | -6.24 | -6.24*
COc1ccc(C(CCNCc2ccc(N(C)C)cc2)c2ccccc2OC)cc1 (stereo not given) | nt | i
O=C(O)CCn1c(SCc2ccccc2)nc2ccccc21 | 0.07 | i
Cc1cnc(CNC(=O)c2ccc3oc(Cc4ccc(Cl)cc4)nc3c2)cn1 | 2.07 | i
Cc1nn(-c2ncc(C(F)(F)F)cc2Cl)c(=O)n1-c1ccccc1F | 1.01 | i
Cc1ccc(C(C)C)c(OCCOCCN2CCNCC2)c1 | nt | i
CCc1nn2cc(C(=O)c3cc(Cl)ccc3O)cnc2c1-c1ccc(F)cc1 | -5.56 | -5.56*
S=C1NC2(CCCCC2)Nc2ccccc21 | nt | i
COc1cccc(NC(=O)COc2coc(CN3CCc4ccccc4C3)cc2=O)c1 | nt | i
SMILES | KCNQ2 enhance | KCNQ2 inh
COC(=O)Cc1csc(Nc2ccc(F)c(Cl)c2)n1 | nt | i
COc1ccc(S(=O)(=O)N2CCCC(C(=O)N3CCOCC3)C2)cc1Cl (stereo not given) | -5.59 | -5.59*
COc1ccc(S(=O)(=O)N2CCCC2C(=O)NCc2ccccc2Cl)cc1 (stereo not given) | nt | i
Cc1nc2c(-c3ccc(F)cc3)c(C)nn2c(C)c1CCC(=O)N1CCC(Cc2ccccc2)CC1 | -6.06 | -6.06*
CCOc1ccccc1NC(=O)C(OC(=O)c1ccccc1O)c1ccccc1 (stereo not given) | nt | i
O=C(Nc1ccc(OCC(=O)N2CCOCC2)cc1)c1cccc(Cl)c1 | 1.44 | i
CN1CCN(C2=C(Cl)C(=O)C(c3cnc(N4CCCCC4)s3)=C(Cl)C2=O)CC1 | -8.98 | -8.98*
CCN(CC)c1nc(C)c2c(c1C#N)CC(C)(C)OC2 | -6.69 | -6.69*
CC1C/C(=N/Nc2nc3ccccc3[nH]2)CC(C)(C)C1 (stereo not given) | 1.05 | i
Cc1cccc(-n2c(=O)c3ccccc3n3c(=S)[nH]nc23)c1C | nt | i
O=C(NNC(=S)Nc1ccccc1)c1cc(-c2cccnc2)nc2ccccc12 | -6.12 | -6.12*
CCN1CCN(C(=O)c2cnn3c(C(F)F)cc(-c4ccc(C)cc4)nc23)CC1 | 0.37 | i
O=C(NC(=S)Nc1nc2ccccc2s1)c1cccs1 | 6.76* | i
Clc1ccccc1Cn1c(/C=C/c2ccco2)nc2ccccc21 | -7.05 | -7.05*
COc1cccc(/C=N/NC(=O)CSc2ccccc2C)c1O | 9.45* | i
CC(=O)C(Cc1ccccc1)NC(=O)CN1CCc2ccccc2C1 (stereo not given) | nt | i
O=c1c2ccccc2nc(SCc2cc(F)cc3c2OCOC3)n1Cc1ccco1 | -8.04 | -8.04*
COC(=O)c1sc(NC(=S)NC(=O)c2ccc(F)cc2)nc1C | 2.32 | i
